Screening data as filed in PubChem.
Only some compounds are listed: those with a hit (about 1.4% of all), similar ones and a draw of the others.
JNK3 blocker: JNK3 (human) kinase inhibition; 60,000 compounds, 0.61% hits; P53779; inhibition, % at 8 µM; purified JNK3 kinase activity, HTS; AID 746; in the data active means inhibition above about 17%;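 further: 0% = DMSO and 100% = reference inhibitor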
Target sequence (P53779 whole entry, looked up): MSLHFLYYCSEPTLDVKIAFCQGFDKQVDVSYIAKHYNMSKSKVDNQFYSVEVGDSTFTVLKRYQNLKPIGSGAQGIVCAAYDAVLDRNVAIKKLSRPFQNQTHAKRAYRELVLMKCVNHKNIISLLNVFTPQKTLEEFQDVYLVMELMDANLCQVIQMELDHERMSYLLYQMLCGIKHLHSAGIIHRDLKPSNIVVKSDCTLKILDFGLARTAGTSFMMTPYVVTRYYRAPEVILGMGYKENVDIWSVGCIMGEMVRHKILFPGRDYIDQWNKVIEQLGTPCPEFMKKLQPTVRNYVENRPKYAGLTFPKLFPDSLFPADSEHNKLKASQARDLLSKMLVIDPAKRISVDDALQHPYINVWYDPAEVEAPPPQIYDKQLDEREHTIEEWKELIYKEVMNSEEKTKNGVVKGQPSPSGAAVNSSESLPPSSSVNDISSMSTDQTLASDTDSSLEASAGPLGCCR
SKBR3 24h inh: SK-BR-3 proliferation inhibitors | SK-BR-3 viability, CellTiter-Glo ATP luminescence, 24 h; stronger effect = lower value | viability, % at 10 µM | 41,000 compounds, 0.47% hits;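 active means viability at or below the median of all test compounds minus 3 SD, in both replicates if run twice, cut at about 45% in these data; inconclusive means duplicate replicates that disagree with each other; inactive means viability above that cutoff in every replicate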;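 further: 100% = median untreated cell wells and 0% = median positive control drug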
Htt clearance: mutant huntingtin protein clearance; inhibition, % at 1.5 µM; HeLa Exon1htt(103Q)mCFP, aggregate imaging; zero = plate's median compound well; 47,000 compounds, 0.42% hits;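 active means inhibition of aggregate fluorescence above about 70%, also judged a hit by eye on the cell image, limit read from the data, passing the limit was not always enough; inconclusive means no rule stated for this call; inactive means not judged a hit on image review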;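 further: cells exposed to compound for three days before fixation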
PKA inh: PKA (human) kinase inhibition. PKA Kemptide phosphorylation, Kinase-Glo ATP luminescence. 65,000 compounds, 0.1% hits. AID 524. inhibition, % at 6 µM;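 active means inhibition above the screen-wide mean inhibition plus 3 SD, cut at about 21% in these data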
ROCK2 blocker: ROCK2 (human) kinase inhibition | O75116 | purified ROCK2, Kinase-Glo ATP depletion luminescence | inhibition, % at 6 µM | 60,000 compounds, 0.35% hits;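 active means inhibition above the screen-wide mean inhibition plus 3 SD, cut at about 18% in these data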;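 further: plate controls were DMSO wells for no effect and Y-27632 control wells after no-enzyme background subtraction for full effect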
Her2 expr inh: inhibitors of human Her2 kinase expression. P04626. SKBR-3 HER2 protein level, AlphaScreen, 18-24 h; stronger effect = lower value. HER2 level % of control, % at 10 µM. 65,000 compounds, 0.69% hits. AID 645;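 active means HER2 level under 5% of the carrier-only control; inconclusive means no clear call, values can overlap the other calls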;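 further: 100% = DMSO carrier and 0% = 500 nM PU-H71 HSP90 inhibitor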
* hit, by the source's call; ? = inconclusive; . = no result shown.

SMILES | JNK3 blocker | SKBR3 24h inh | Htt clearance | PKA inh | ROCK2 blocker | Her2 expr inh
CC1=CC(=C2C(=O)c3ccccc3C2=O)C=C(C)N1C | 21* | 107 | . | -1 | 0 | 108
Cc1ccc(C)n1-c1ccc(N2CCOCC2)nc1 | 0 | 98 | 1 | 13 | 4 | -19*
Cc1cc(C)cc(OCC(O)CN2C(=O)NC(C)(C)C2=O)c1 (configuration not stated) | -5 | . | . | 2 | -2 | 102
CCOC(=O)CC1=C(C(=O)OCC)C(c2ccc(OC)cc2OC)C(C#N)=C(N)O1 (configuration not stated) | 1 | . | . | 0 | -1 | -20*
COc1cc(SC)ccc1C(=O)Nc1ccc2c(c1)OCCO2 | -4 | 87 | . | 8 | 6 | 94
O=C(Nc1ccc(N2CCOCC2)cc1)Nc1ccc2nc(-c3ccco3)c(-c3ccco3)nc2c1 | 0 | 76 | -39 | 4 | 42* | 21
O=C(Nc1ccccc1NC(=O)NC1CCCCC1)NC1CCCCC1 | 0 | ? | . | 7 | 7 | -15*
O=c1[nH]c2ccccc2c2nc3ccccn3c12 | 47* | 110 | . | -5 | -1 | 34
Cc1cc(C)nc(N2CCCC(C(=O)NCC(c3ccccc3)c3ccccc3)C2)n1 (configuration not stated) | . | . | 88* | . | . | .
COc1cccc(C2NC(=O)NC(C)=C2C(=O)OCCSC)c1OC (configuration not stated) | 2 | 93 | -66 | 11 | 4 | 100
O=C(NCCc1c[nH]c2ccccc12)Nc1ccccc1 | . | . | 26 | . | . | .
O=C(CCN1C(=O)C2CC=C(Cl)CC2C1=O)Nc1ccccc1O (configuration not stated) | 1 | 101 | . | 6 | 7 | 85
O=C(CN1C(=O)CSC1=O)NC1CCCCC1 | -1 | 88 | . | 10 | 11 | 83
Cc1ccccc1NC(=O)c1nc[nH]c1C(=O)NCc1ccccc1 | 21* | 73 | 34 | -2 | -1 | 66
COc1ccc(NC(=O)c2ccc(COc3ccccc3Br)o2)cc1OC | 6 | 88 | . | 15 | 5 | 82
CCOc1ccc2nc(NC(NC(=O)CC)(C(=O)OC)C(F)(F)F)sc2c1 (configuration not stated) | 4 | 80 | . | 5 | 4 | 66
CCc1ccccc1NS(=O)(=O)c1ccc2[nH]cc(C(=O)NCC3CCCO3)c(=O)c2c1 (configuration not stated) | -6 | 75 | 94* | 3 | 1 | 74
CC1CCN(S(=O)(=O)c2ccc3c(c2)c(=O)c(C(=O)NC2CCCC2)cn3C)CC1 | 2 | . | 32 | 2 | 1 | 86
N#Cc1c(N)nc2c(c1-c1ccco1)CCCCC2 | 32* | 91 | . | 3 | 9 | .
COc1ccc(NC(=O)CCCCn2c(=O)[nH]c3ccccc3c2=O)cc1 | 21* | . | -30 | -5 | -4 | 91
O=C(NCCc1ccccc1)c1cccnc1N1CCCCCC1 | 5 | 77 | . | 7 | 4 | 112
O=C(NCc1cccnc1)c1cccc2c1C(=O)N(C1CCCCC1)C2 | 26* | . | . | -3 | 0 | 91
CCOC(=O)Cn1nnnc1C(CC)N(Cc1cccs1)Cc1cc2ccc(OC)cc2[nH]c1=O (configuration not stated) | 0 | 101 | -4 | 3 | -1 | -9.3*
O=C(O)CSc1ccc2ccccc2n1 | 18* | 73 | 62 | 6 | 4 | 98
C=C(C)Cn1c(-c2ccc(OC)cc2)nc2ccccc21 | -8 | 95 | 31 | 6 | 7 | -20*
SMILES | JNK3 blocker | SKBR3 24h inh | Htt clearance | PKA inh | ROCK2 blocker | Her2 expr inh
Cc1cc(C#N)c(C)n1-c1cc(C(F)(F)F)ccc1N1CCOCC1 | 1 | . | . | 8 | 3 | 95
Nc1nnnn1/N=C/C=C/c1ccccc1 | -2 | 90 | . | -7 | -5 | 84
Cc1ccc(C(=O)N2CCN(c3ccccc3)CC2)cc1C | -8 | 89 | . | 8 | 2 | 109
Cc1nnc(Oc2ccccc2F)c2ccccc12 | 5 | . | . | 5 | 5 | 106
O=C(Nc1ccc(Cl)cc1)N(Cc1cccnc1)Cc1ccco1 | -5 | . | . | -1 | -1 | 111
Cc1onc(-c2ccccc2Cl)c1C(=O)N1CCN=C1SCc1cccnc1 | 2 | 61 | . | 11 | 6 | 88
O=C(Nc1cccc(-c2nc3ccccc3[nH]2)c1)c1cccc(NC(=O)c2ccco2)c1 | 19* | ? | . | 9 | 13 | -17*
N#C/C(=C/c1ccc(N2CCCCCC2)o1)c1ccc(F)cc1 | 2 | 89 | . | 4 | 8 | -14*
COCCN1Cc2cccc(C(=O)NCc3ccccn3)c2C1=O | 0 | . | 64 | 8 | 3 | 114
Cc1cc(NC(=O)CSc2nc(C(C)C)nc3sc4c(c23)CCCC4)no1 | -3 | 72 | . | 7 | 9 | 29
Cc1cc(C)nc(N2CCCC(C(=O)NCCc3ccc(F)cc3)C2)n1 (configuration not stated) | 0 | 102 | . | -2 | -2 | 103
CCC1S/C(=C(\C#N)C(N)=O)N(c2ccc(F)cc2)C1=O (configuration not stated) | 31* | 103 | 17 | 13 | 1 | 63
c1ccc(-n2ncc3c(NCc4ccco4)ncnc32)cc1 | 20* | . | 4 | -4 | 3 | 79
c1ccc2nc(N3CCOCC3)c(N3CCOCC3)nc2c1 | 6 | 93 | 35 | 12 | 7 | 103
CCOCCc1nnc(NC(=O)CSc2ccccc2)s1 | -10 | 115 | -15 | 3 | 1 | 111
CC(C)C(C)(C#N)NC(=O)CSc1nnc(C(F)(F)F)n1C (configuration not stated) | . | . | 26 | . | . | .
Cc1nnc(SC(=O)N2c3ccccc3Sc3ccccc32)s1 | -7 | . | . | 10 | 4 | 0.9*
COc1cc(NC(=O)c2ccco2)c(OC)cc1NC(=O)CSc1nnc(-c2cccs2)n1C | 2 | 42* | -21 | 4 | 1 | 60
CCOc1cc(CO)c(Br)cc1OCC(=O)O | . | . | 8 | . | . | .
Cc1cc(NC(=O)CSc2nc(C3CC3)nc3sc4c(c23)CCC(C)C4)no1 (configuration not stated) | 2 | 62 | 72* | 2 | 3 | 56
CCCn1c(SCC(=O)Nc2cccc(C)n2)nnc1-c1ccco1 | 5 | 88 | 42 | -1 | 0 | -23*
Cc1ccc2nc(Cc3ccc(N)cc3)oc2c1 | 21* | 132 | -12 | 12 | 3 | 95
Cc1ccc2c(c1)c(CC(=O)Nc1ccc(C)c(F)c1)c(C(=O)O)n2C | . | . | 0 | . | . | .
O=C(NCCCO)Nc1ccc2nc(-c3ccco3)c(-c3ccco3)nc2c1 | . | . | 24 | . | . | .
